Data reported in PubChem BioAssay AID743258 (The Scripps Research Institute Molecular Screening Center, 2014).
The campaign covered roughly 3,300 compounds. About 100 (3%) were called active. Only a sample is shown. Values without a mark were called inactive. Cut-off read from the data, not from the text of the source: active = inhibition above about 9.5%; inactive = the rest.

Each compound was assayed against 1-phosphatidylinositol 4,5-bisphosphate phosphodiesterase gamma-1 (Homo sapiens) (UniProt P19174) (assay: PLC-gamma1 enzyme inhibitors, counter-screen for PLC-beta3 inhibitor project, biochemical, fluorescence (AID 743258)). Settings: purified PLC-gamma1, fluorogenic substrate, at 12.3 µM, hits give high values.
Sequence of 1-phosphatidylinositol 4,5-bisphosphate phosphodiesterase gamma-1 (Homo sapiens) (P19174 whole entry, looked up): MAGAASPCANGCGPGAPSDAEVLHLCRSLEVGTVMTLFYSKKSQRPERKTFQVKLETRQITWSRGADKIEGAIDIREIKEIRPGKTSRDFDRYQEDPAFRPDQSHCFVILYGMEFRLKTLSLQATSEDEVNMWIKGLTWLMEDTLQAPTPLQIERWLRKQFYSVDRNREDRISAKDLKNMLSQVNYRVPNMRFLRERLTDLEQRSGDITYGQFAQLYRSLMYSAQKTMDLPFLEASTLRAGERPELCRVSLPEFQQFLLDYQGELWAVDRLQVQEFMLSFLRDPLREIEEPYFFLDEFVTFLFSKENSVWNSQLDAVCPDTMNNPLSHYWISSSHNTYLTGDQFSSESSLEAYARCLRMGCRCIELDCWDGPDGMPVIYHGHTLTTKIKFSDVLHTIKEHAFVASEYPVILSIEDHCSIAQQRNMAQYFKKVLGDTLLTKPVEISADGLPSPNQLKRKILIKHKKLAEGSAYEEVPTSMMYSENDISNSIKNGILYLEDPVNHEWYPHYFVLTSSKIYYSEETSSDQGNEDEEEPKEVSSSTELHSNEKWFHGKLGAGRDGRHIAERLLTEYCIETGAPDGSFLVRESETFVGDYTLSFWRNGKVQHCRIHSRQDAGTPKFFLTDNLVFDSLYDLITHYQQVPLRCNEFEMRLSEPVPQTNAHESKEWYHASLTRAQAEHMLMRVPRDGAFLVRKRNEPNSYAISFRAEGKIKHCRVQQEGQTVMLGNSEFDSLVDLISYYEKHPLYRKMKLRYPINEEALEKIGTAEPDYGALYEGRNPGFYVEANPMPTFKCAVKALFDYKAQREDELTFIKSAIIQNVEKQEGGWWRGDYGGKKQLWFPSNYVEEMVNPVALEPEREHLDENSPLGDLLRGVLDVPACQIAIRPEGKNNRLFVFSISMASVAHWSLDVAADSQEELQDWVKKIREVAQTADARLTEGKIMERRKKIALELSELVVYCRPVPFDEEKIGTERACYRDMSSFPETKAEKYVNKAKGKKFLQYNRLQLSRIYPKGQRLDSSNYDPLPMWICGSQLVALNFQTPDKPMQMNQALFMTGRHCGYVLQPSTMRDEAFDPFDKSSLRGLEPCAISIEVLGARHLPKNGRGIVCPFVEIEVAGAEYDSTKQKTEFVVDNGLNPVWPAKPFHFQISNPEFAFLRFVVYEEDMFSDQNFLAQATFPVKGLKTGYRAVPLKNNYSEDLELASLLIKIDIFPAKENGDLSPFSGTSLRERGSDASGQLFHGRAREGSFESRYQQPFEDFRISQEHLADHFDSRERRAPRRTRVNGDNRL

| Structure (SMILES) | inhibition |
| --- | --- |
| CC(=O)C1=C(O)C(=O)N(c2cccnc2)C1c1ccc([N+](=O)[O-])cc1 (stereo not drawn) | -4.99% |
| O=C(NCCCN1CCCCC1)C1CC(=O)N(CCc2ccccc2)C1 (stereo not drawn) | 0.03% |
| CN(C(=O)c1ccc(NC(=O)Cc2cccc(NC(=O)C3CCN(C(=O)c4ccccc4)CC3)c2)cc1)C1CC1 | -5.36% |
| O=C(NCc1cccnc1)c1cc(C2CCCCN2C(=O)CCc2ccccc2)on1 (stereo not drawn) | -6.35% |
| Cc1ccc(NC(=S)N(Cc2ccco2)C(C)c2cccs2)cc1 (stereo not drawn) | -3.86% |
| O=S(=O)(Nc1ccc(Oc2ncccn2)c(Cl)c1)c1ccc(F)cc1 | -6.2% |
| COc1ccc(/C(C)=N/N2CCOCC2)c(O)c1 | -16.2% |
| N#Cc1c(NC(=O)C2CCCO2)sc2c1CCCCC2 (stereo not drawn) | -9.66% |
| CCCCn1c(SCC(=O)N2CCCC2=O)nc2cc(S(N)(=O)=O)ccc21 | -2.51% |
| COc1cc(OC)nc(S(C)(=O)=O)n1 | 1.91% |
| Cc1ccc(C)c(N2CCN(S(=O)(=O)c3c(C)[nH]c(C)c3C(=O)N3CCCC3)CC2)c1 | -8.57% |
| COCCCN(C(=S)Nc1c(C)cc(C)cc1C)C(C)c1ccncc1 (stereo not drawn) | -0.82% |
| Cc1nc2ccccc2nc1CC(O)(c1ccccc1)c1ccccc1 | 1.82% |
| Nc1nnc(SCC(=O)OCc2ccc(Cl)c(Cl)c2)s1 | -3.53% |
| CCCCc1nc2ccccc2c(NC(=O)CN2CCN(C)CC2)c1CCC | -4.07% |
| Cc1ccc(C(=O)Nc2ccc(C)c(S(=O)(=O)N(C)C)c2)s1 | -0.35% |
| COCCNC(=O)C(c1ccc(O)cc1)N(C(=O)CCC(=O)Nc1nccs1)c1ccc(C)cc1 (stereo not drawn) | 0.09% |
| Cc1ccc(S(=O)(=O)Cn2nnnc2CN2CCN(Cc3ccc4c(c3)OCO4)CC2)cc1 | 0.94% |
| O=C(Nc1ccc(Br)cc1)C1CCC(=O)N1Cc1ccccc1Cl (stereo not drawn) | -0.49% |
| O=c1c2ccccc2c(-c2ccccc2)nn1Cc1ccccc1 | -4.2% |
| Cc1ccc(C(=O)N2CCN(C(=O)N3CCOCC3)CC2)cc1 | -6.45% |
| Cc1ccccc1C(=O)Nc1ccccc1Sc1ccccc1 | -2.19% |
| CS(=O)(=O)N(Cc1ccc(Cl)cc1)c1ccc(C(=O)NCCSCc2ccco2)cc1 | 0.35% |
| COc1ccc(/C=C2\N=C3CCCN3C2=O)cc1 | -0.94% |
| Cc1cc(C)c(NC(=O)CN2CCOCCOCCOCCOCC2)c(C)c1 | -2.06% |
| COC(=O)N(C)C[C@@H]1OCc2cnnn2CCCC(=O)N([C@@H](C)CO)C[C@@H]1C | -7.63% |
| COc1ccc(CCNC(=O)COC(=O)Cc2ccccc2F)cc1 | -5.86% |

| Structure (SMILES) | inhibition |
| --- | --- |
| O=S1(=O)c2ccc(Br)cc2OC[C@H](Cc2ccccc2)N1Cc1cn(Cc2ccccc2)nn1 | 1.8% |
| CC(=O)c1c(C)[nH]c(C(=O)OCC(=O)Nc2cc(S(=O)(=O)N3CCCCC3)ccc2C)c1C | -5.44% |
| CCOC(=O)N1CCC(c2cc(=O)n(-c3ccccc3)[nH]2)CC1 | 2.8% |
| Cc1ccc(-n2ncc3c2CC(C)(C)CC3NC(=O)CCc2cnn(C)c2)cc1 (stereo not drawn) | -2.59% |
| CCn1c(/C=C/Nc2ccccc2)[n+](CC)c2ccc(C(=O)OCC(F)(F)F)cc21 | -14.3% |
| CCOc1ccccc1NC(=O)c1cccnc1 | -8.44% |
| O=C1c2ccccc2S(=O)(=O)N1CC(O)Cn1c2ccccc2c2ccccc21 (stereo not drawn) | 2.37% |
| O=C(CSc1nnc(-c2ccncc2)n1C1CCCCC1)Nc1ccccc1 | -6.62% |
| CC1Oc2ccccc2N(Cc2cccnc2)C1=O (stereo not drawn) | -5.05% |
| CN(C(=O)c1cccc(NC(=O)Cc2cccc([N+](=O)[O-])c2)c1)C1CCCCC1 | -5.4% |
| O=C(c1ccc2c(c1)OCO2)N1CCNc2ccccc2C1 | -5.39% |
| CCCCNc1ccc(C(=O)Nc2cccc(C)n2)cc1[N+](=O)[O-] | -2.76% |
| COc1ccc(S(=O)(=O)N2CCC(C(=O)OCC(=O)c3ccccc3)CC2)cc1[N+](=O)[O-] | 8.79% |
| O=C(CSc1ncn[nH]1)N/N=C/c1ccc(F)cc1 | 0.56% |
| CCC1S/C(=N/N=C/c2ccco2)NC1=O (stereo not drawn) | -2.12% |
| O=C(C(c1ccccc1)c1ccccc1)N1CCN(CC(O)COc2ccccc2)CC1 (stereo not drawn) | 0.93% |
| FC(F)(F)c1cnc(Oc2ccccc2-c2nnc(-c3ccc(Cl)cc3)o2)c(Cl)c1 | -5.48% |
| COc1ccc(C(CNC(=O)c2cc(S(=O)(=O)Nc3cccc(C)c3)ccc2C)N2CCCC2)cc1 (stereo not drawn) | -5.37% |
| CCOc1cccc(-c2nnc3sc(COc4ccc(OC)cc4)nn23)c1 | -4.31% |
| Nc1nc(NCC(=O)O)nc(N2CCCCCC2)c1[N+](=O)[O-] | 0.65% |
| CCOc1ccc(NC(=O)[C@H](C)NC(=O)C2CC(=O)N(c3ccc(OC)cc3)C2)cc1 (stereo partly drawn) | -8.84% |
| O=C(NCc1ccc(F)cc1F)[C@@H]1CCCN1C(=O)[C@@H]1CCCN1C(=O)c1cccc(Cl)c1 | -4.84% |
| CNC(=O)c1ccc(NC(=O)c2cccc(C(F)(F)F)c2)cc1 | -6.45% |
| CCn1c(SCC(C)=O)nc2sc3c(c2c1=O)CCCC3 | -3.1% |
| CC1(C)CC(=O)C=C(NCCN2CCNCC2)C1 | -10.6% |
| C=CC1=C(C(=O)O)N2C(=O)[C@@H](NC(=O)/C(=N\OCC(=O)O)c3csc(N)n3)[C@H]2SC1 | 88.6% (active) |
